PubChem BioAssay (NCI)
About 83,000 compounds went through this panel and 20% of them were active in at least one assay; those are over-represented in the sample as a whole.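 Interpretation: 100, growth as untreated; towards 0, rising growth inhibition; 0, no net growth; 0 to -100, cell death. Compounds scoring below 10 were considered active.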 Activity calls are given as the source filed them.

How the values were obtained:
Experiment in all cases: NCI-60 one-dose screen, 48 h (100 = growth as untreated, 0 = no growth, -100 = all killed)
SK-MEL-2 melanoma = conditions: 10 µM unless noted
EKVX NSCLC = conditions: 10 µM unless noted
SN12C renal = conditions: 10 µM unless noted
UO-31 renal = conditions: 10 µM unless noted
TK-10 renal = conditions: 10 µM unless noted
ACHN renal = conditions: 10 µM unless noted
CAKI-1 renal = conditions: 10 µM unless noted
A498 renal = conditions: 10 µM unless noted
CCRF-CEM leukemia = conditions: 10 µM unless noted
MOLT-4 leukemia = conditions: 10 µM unless noted
SR leukemia = conditions: 10 µM unless noted
RPMI-8226 leukemia = conditions: 10 µM unless noted
OVCAR-8 ovarian = conditions: 10 µM unless noted
OVCAR-5 ovarian = conditions: 10 µM unless noted
OVCAR-4 ovarian = conditions: 10 µM
SK-OV-3 ovarian = conditions: 10 µM unless noted
OVCAR-3 ovarian = conditions: 10 µM unless noted
HS 578T breast = conditions: 10 µM unless noted
NCI/ADR-RES ovarian = conditions: 10 µM unless noted
IGROV1 ovarian = conditions: 10 µM unless noted

Measured: growth

Cc1cc(NN=C(c2ccc(O)cc2)c2ccc(O)cc2)c([N+](=O)[O-])cc1[N+](=O)[O-]
active: SK-MEL-2 melanoma 0.57% | UO-31 renal 6.74% | OVCAR-8 ovarian 0.819%
inactive: EKVX NSCLC 14.9% | SN12C renal 74.2% | TK-10 renal 51.4% | ACHN renal 43.7% | CAKI-1 renal 65.1% | A498 renal 85.9% | CCRF-CEM leukemia 119% | MOLT-4 leukemia 108% | SR leukemia 84.9% | RPMI-8226 leukemia 123% | OVCAR-5 ovarian 90.1% | OVCAR-4 ovarian 52.6% | SK-OV-3 ovarian 73.5% | OVCAR-3 ovarian 63.3% | HS 578T breast 71.3% | NCI/ADR-RES ovarian 26.3%

O=C(O)c1ccccc1C(F)(F)F
inactive: SK-MEL-2 melanoma 112% | EKVX NSCLC 93.2% | SN12C renal 90.9% | UO-31 renal 95.3% | TK-10 renal 111% | ACHN renal 92.6% | CAKI-1 renal 87.8% | A498 renal 74.5% | CCRF-CEM leukemia 108% | MOLT-4 leukemia 97.1% | SR leukemia 92.4% | RPMI-8226 leukemia 59% | OVCAR-8 ovarian 105% | OVCAR-5 ovarian 97.2% | OVCAR-4 ovarian 101% | SK-OV-3 ovarian 93.1% | OVCAR-3 ovarian 97.9% | HS 578T breast 89.7% | NCI/ADR-RES ovarian 80.8%

COc1ccc2nc3ccccc3c(NCCNCCO)c2c1
inactive: CCRF-CEM leukemia 10.9% | MOLT-4 leukemia 10.1% | SK-OV-3 ovarian 16.5% | NCI/ADR-RES ovarian 68.7%
active: SK-MEL-2 melanoma -56.1% | EKVX NSCLC -7.03% | SN12C renal 1.83% | UO-31 renal -7.42% | TK-10 renal -12.7% | ACHN renal -27.4% | CAKI-1 renal 6.25% | A498 renal -60.4% | SR leukemia -11.1% | RPMI-8226 leukemia 2.45% | OVCAR-8 ovarian 5.82% | OVCAR-5 ovarian -4.97% | OVCAR-4 ovarian -10.4% | OVCAR-3 ovarian -41.6% | HS 578T breast -25.4%

CCC(Br)(CC)C(=O)c1ccc(OCC(=O)O)c(Cl)c1Cl
inactive: SK-MEL-2 melanoma 94.6% | EKVX NSCLC 95.3% | SN12C renal 89.1% | UO-31 renal 92.1% | TK-10 renal 125% | ACHN renal 108% | CAKI-1 renal 83.8% | A498 renal 97.1% | CCRF-CEM leukemia 116% | MOLT-4 leukemia 109% | SR leukemia 120% | RPMI-8226 leukemia 121% | OVCAR-8 ovarian 97.4% | OVCAR-5 ovarian 106% | OVCAR-4 ovarian 97.4% | SK-OV-3 ovarian 94.3% | OVCAR-3 ovarian 116% | HS 578T breast 107% | NCI/ADR-RES ovarian 99.1%

C[N+](C)(C)c1ncnc2[n-]cnc12
inactive: SK-MEL-2 melanoma 107% | EKVX NSCLC 81.8% | SN12C renal 72.3% | UO-31 renal 87.8% | TK-10 renal 78.9% | ACHN renal 95.3% | CAKI-1 renal 58.8% | A498 renal 81.5% | CCRF-CEM leukemia 119% | MOLT-4 leukemia 102% | SR leukemia 107% | RPMI-8226 leukemia 126% | OVCAR-8 ovarian 93.7% | OVCAR-5 ovarian 76.4% | OVCAR-4 ovarian 105% | SK-OV-3 ovarian 98.7% | OVCAR-3 ovarian 92.4% | HS 578T breast 95.6% | NCI/ADR-RES ovarian 41.5%

O=c1[nH]c(CN2CCN(c3cccc(Cl)c3)CC2)nc2cc(Cl)ccc12
active: UO-31 renal 9.86%
inactive: SK-MEL-2 melanoma 46.7% | EKVX NSCLC 105% | SN12C renal 89.3% | TK-10 renal 106% | ACHN renal 97.5% | CAKI-1 renal 99.4% | A498 renal 114% | CCRF-CEM leukemia 105% | MOLT-4 leukemia 120% | SR leukemia 89.7% | RPMI-8226 leukemia 34.7% | OVCAR-8 ovarian 46.2% | OVCAR-5 ovarian 85.3% | OVCAR-4 ovarian 104% | SK-OV-3 ovarian 82.1% | HS 578T breast 99% | NCI/ADR-RES ovarian 86.4%

Nc1cc(NN=C(c2ccc(O)cc2)c2ccc(O)cc2)c([N+](=O)[O-])cc1[N+](=O)[O-]
inactive: EKVX NSCLC 97% | SN12C renal 53% | TK-10 renal 84.3% | ACHN renal 18.1% | CAKI-1 renal 90.7% | A498 renal 101% | CCRF-CEM leukemia 91.3% | MOLT-4 leukemia 69.5% | SR leukemia 39.2% | RPMI-8226 leukemia 74.3% | OVCAR-4 ovarian 76.1% | OVCAR-3 ovarian 82% | HS 578T breast 71.4%
active: SK-MEL-2 melanoma -93.6% | UO-31 renal -88.7% | OVCAR-8 ovarian -75.8% | OVCAR-5 ovarian -50.9% | SK-OV-3 ovarian -44.4% | NCI/ADR-RES ovarian 7.33%

Nc1ccc(Cl)c([N+](=O)[O-])c1
inactive: SK-MEL-2 melanoma 97.4% | EKVX NSCLC 92% | SN12C renal 105% | UO-31 renal 101% | TK-10 renal 103% | ACHN renal 87% | CAKI-1 renal 78.8% | A498 renal 89.5% | CCRF-CEM leukemia 94% | MOLT-4 leukemia 106% | SR leukemia 90.1% | RPMI-8226 leukemia 97.8% | OVCAR-8 ovarian 101% | OVCAR-5 ovarian 86% | OVCAR-4 ovarian 97.4% | SK-OV-3 ovarian 108% | OVCAR-3 ovarian 114% | HS 578T breast 110% | NCI/ADR-RES ovarian 105%

O=C(N/N=C/c1ccc([N+](=O)[O-])cc1)c1ccc(Br)o1
inactive: SK-MEL-2 melanoma 33.6% | EKVX NSCLC 112% | SN12C renal 102% | TK-10 renal 131% | ACHN renal 107% | CAKI-1 renal 106% | A498 renal 116% | CCRF-CEM leukemia 99.5% | MOLT-4 leukemia 123% | SR leukemia 106% | RPMI-8226 leukemia 72% | OVCAR-8 ovarian 71.8% | OVCAR-5 ovarian 104% | OVCAR-4 ovarian 99.8% | SK-OV-3 ovarian 79.3% | OVCAR-3 ovarian 121% | HS 578T breast 127% | NCI/ADR-RES ovarian 99.6%
active: UO-31 renal -17.5%

O=C(O)CSCc1nnc2n(Cc3ccccc3)c(=O)c3c4c(sc3n12)CCCC4
inactive: SK-MEL-2 melanoma 79.3% | EKVX NSCLC 93.2% | SN12C renal 96% | UO-31 renal 90.2% | TK-10 renal 127% | ACHN renal 89.3% | CAKI-1 renal 99.2% | A498 renal 112% | CCRF-CEM leukemia 81% | MOLT-4 leukemia 71.8% | SR leukemia 75.6% | RPMI-8226 leukemia 76.9% | OVCAR-8 ovarian 92.6% | OVCAR-5 ovarian 94.1% | OVCAR-4 ovarian 95.6% | SK-OV-3 ovarian 106% | OVCAR-3 ovarian 107% | HS 578T breast 99.1% | NCI/ADR-RES ovarian 96.6%

COc1ccc(OC)c(NC=O)c1
inactive: SK-MEL-2 melanoma 116% | EKVX NSCLC 101% | SN12C renal 107% | UO-31 renal 92% | TK-10 renal 102% | ACHN renal 106% | CAKI-1 renal 95.7% | A498 renal 103% | CCRF-CEM leukemia 127% | MOLT-4 leukemia 88.2% | SR leukemia 83.3% | RPMI-8226 leukemia 127% | OVCAR-8 ovarian 104% | OVCAR-5 ovarian 108% | OVCAR-4 ovarian 103% | SK-OV-3 ovarian 110% | HS 578T breast 106% | NCI/ADR-RES ovarian 109%

O=[N+]([O-])c1cc([N+](=O)[O-])c(NN=C(c2ccc(O)cc2)c2ccc(O)cc2)cc1Cl
active: SK-MEL-2 melanoma -94% | SN12C renal -78.6% | UO-31 renal -98.4% | TK-10 renal -57% | ACHN renal -62.7% | OVCAR-8 ovarian -76.6% | OVCAR-4 ovarian -47.7% | OVCAR-3 ovarian -94.6% | HS 578T breast -55.6% | NCI/ADR-RES ovarian -56.8%
inactive: EKVX NSCLC 38.8% | CAKI-1 renal 42.3% | A498 renal 73.4% | CCRF-CEM leukemia 82.1% | MOLT-4 leukemia 53.4% | SR leukemia 18.8% | RPMI-8226 leukemia 67% | OVCAR-5 ovarian 78.1% | SK-OV-3 ovarian 99.5%

Cc1ccc(S(=O)(=O)Oc2ccc([N+](=O)[O-])cc2[N+](=O)[O-])cc1
inactive: SK-MEL-2 melanoma 78.8% | EKVX NSCLC 101% | SN12C renal 32.7% | UO-31 renal 73.6% | TK-10 renal 110% | ACHN renal 104% | CAKI-1 renal 82.3% | A498 renal 94.3% | CCRF-CEM leukemia 23% | MOLT-4 leukemia 54.2% | SR leukemia 56.6% | RPMI-8226 leukemia 53.2% | OVCAR-8 ovarian 78.8% | OVCAR-5 ovarian 111% | OVCAR-4 ovarian 63.6% | SK-OV-3 ovarian 119% | OVCAR-3 ovarian 107% | HS 578T breast 123% | NCI/ADR-RES ovarian 85.1%

COc1c(B(O)O)cccc1-c1nc2ccc3[nH]ncc3c2c2c1CCC2
inactive: SK-MEL-2 melanoma 58.2% | EKVX NSCLC 47.9% | SN12C renal 74.3% | UO-31 renal 23.5% | TK-10 renal 36.4% | ACHN renal 36.4% | CAKI-1 renal 16.6% | A498 renal 34.7% | CCRF-CEM leukemia 64.2% | MOLT-4 leukemia 61.6% | SR leukemia 67.8% | RPMI-8226 leukemia 60.1% | OVCAR-8 ovarian 61.2% | OVCAR-5 ovarian 89.9% | OVCAR-4 ovarian 80.7% | IGROV1 ovarian 42% | OVCAR-3 ovarian 89.8% | HS 578T breast 17.7% | NCI/ADR-RES ovarian 81.4%

Cc1ccc(-c2cc(-c3ccc(C)cc3)nc(NCCNc3ccnc4cc(Cl)ccc34)n2)cc1
active: SK-MEL-2 melanoma -72.6% | SN12C renal -88.3% | UO-31 renal -68.5% | TK-10 renal -49.2% | ACHN renal -87.5% | CAKI-1 renal -47.8% | CCRF-CEM leukemia 2.06% | MOLT-4 leukemia -29.6% | SR leukemia 2.87% | RPMI-8226 leukemia -22% | OVCAR-8 ovarian -53.4% | OVCAR-5 ovarian -34.9% | OVCAR-4 ovarian -31.4% | IGROV1 ovarian -66.2% | OVCAR-3 ovarian -80.3% | HS 578T breast -46.7% | NCI/ADR-RES ovarian -63.1%
inactive: EKVX NSCLC 24.6% | A498 renal 68.4%

CCCCCCSc1ncnc2nc[nH]c12
inactive: SK-MEL-2 melanoma 105% | EKVX NSCLC 83.6% | SN12C renal 92.4% | UO-31 renal 64.7% | TK-10 renal 103% | ACHN renal 96.8% | CAKI-1 renal 95.9% | A498 renal 95.2% | CCRF-CEM leukemia 101% | MOLT-4 leukemia 84.7% | SR leukemia 85.2% | RPMI-8226 leukemia 84.8% | OVCAR-8 ovarian 95.5% | OVCAR-5 ovarian 98.9% | OVCAR-4 ovarian 88.4% | IGROV1 ovarian 82.6% | OVCAR-3 ovarian 103% | HS 578T breast 102% | NCI/ADR-RES ovarian 91.3%

CC1=CC[C@@H]2C(C)(C)C(=O)CC[C@@]2(C)[C@@H]1COc1ccc2ccc(=O)oc2c1
inactive: SK-MEL-2 melanoma 77% | EKVX NSCLC 71.4% | SN12C renal 76.1% | UO-31 renal 39% | TK-10 renal 82% | ACHN renal 74.2% | CAKI-1 renal 47.3% | A498 renal 75.3% | CCRF-CEM leukemia 61.9% | MOLT-4 leukemia 39.1% | SR leukemia 77.9% | RPMI-8226 leukemia 45.9% | OVCAR-8 ovarian 51.1% | OVCAR-5 ovarian 98% | OVCAR-4 ovarian 23.1% | IGROV1 ovarian 77.9% | OVCAR-3 ovarian 72.5% | HS 578T breast 77.6% | NCI/ADR-RES ovarian 28.4%
